The values below come from PubChem BioAssay (NCATS).

The target of test [1] is Arylsulfatase A (Homo sapiens) (UniProt P15289). Briefly: qHTS screen for enhancers of Arylsulfatase A (ASA1): LOPAC Validation Assay (AID 720538). Note: potency is the fitted concentration of half-maximal effect. The method in brief: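 Read-out: fluorescence at Ex=525/Em=598 nm after 1N NaOH final stop. Patient fibroblasts carrying ASA-I179S had 48h compound exposure, then 14h room-temperature pNCS hydrolysis (0.5mM final) in lysis buffer. Signal increase = enhanced activity.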
Chain of Arylsulfatase A (Homo sapiens) (P15289 whole entry, looked up): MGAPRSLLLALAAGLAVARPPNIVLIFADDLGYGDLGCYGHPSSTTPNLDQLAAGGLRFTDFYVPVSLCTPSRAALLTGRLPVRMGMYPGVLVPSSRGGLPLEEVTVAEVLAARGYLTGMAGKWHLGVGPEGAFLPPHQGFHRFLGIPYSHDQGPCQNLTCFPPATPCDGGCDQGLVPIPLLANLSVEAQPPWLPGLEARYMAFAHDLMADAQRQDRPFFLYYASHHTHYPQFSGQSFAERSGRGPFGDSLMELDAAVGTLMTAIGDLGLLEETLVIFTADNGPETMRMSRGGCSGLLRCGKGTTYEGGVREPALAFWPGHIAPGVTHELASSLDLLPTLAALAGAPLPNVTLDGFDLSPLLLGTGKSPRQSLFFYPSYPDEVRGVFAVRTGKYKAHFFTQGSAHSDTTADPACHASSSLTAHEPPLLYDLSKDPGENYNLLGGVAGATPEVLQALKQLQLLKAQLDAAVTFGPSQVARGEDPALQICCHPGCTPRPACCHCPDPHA

Test [2] in a line: qHTS for compounds that reverse cellular toxicity of Amyloid beta (A-beta) peptide in yeast: LOPAC Validation Assay (AID 720559).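 Note: plate controls were DMSO for no effect and equimolar ferric chloride plus clioquinol rescue for full effect.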 The gist of the method: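 OD600 growth readout after 48 hr at 30 C; A-beta-toxic yeast plus pinned compounds in medium. Normalization: DMSO = negative, equimolar FeCl3 + clioquinol = positive.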
Background: qHTS replaces the single test concentration by a dilution series.

Test [3] is described as follows: qHTS for Activators of Parkin Expression: LOPAC Validation Assay (NLuc Reporter) (AID 720572). The method in brief: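 Compound effects on Parkin promoter activity were measured as NanoLuc luminescence after 24 h at 37 C. The neuronal reporter line also carried FLuc, which was read first. LOPAC compounds were tested at 7 concentrations, with normalization to DMSO (0%) and positive control (100%).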

The nature of test [4]: qHTS for Activators of Parkin Expression: LOPAC Validation Assay (FLuc Reporter) (AID 720573). The method in brief:
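FLuc luminescence read-out from a neuronal line expressing a Parkin-promoter-driven coincidence reporter. Cells treated 24 h at 37 C, 5% CO2 with compounds at 7 concentrations; signal increase normalized to DMSO and positive control.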

Test [5] concerns the target T1, Hexokinase-4 (Homo sapiens) + Glucokinase regulatory protein (Homo sapiens) (UniProt P35557+Q14397). Briefly: qHTS assay for inhibitors of recombinant human GCK-GKRP interaction: Diaphorase-coupled assay (AID 743205). The gist of the method: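 Resorufin fluorescence (525/590 nm), read each minute over 30 min, reports GCK activity coupled via G6PDH and diaphorase. Reaction: 10 nM GST-GCK, 10 nM FLAG-GKRP, 5 mM glucose, 0.4 mM ATP, 0.15 mM NADP+, 0.1 mM resazurin.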

The target of test [6] is T1, Hexokinase-4 (Homo sapiens) + Glucokinase regulatory protein (Homo sapiens). As to the kind of experiment: qHTS assay for inhibitors of recombinant human GCK-GKRP interaction: ADP-Glo assay (AID 743206).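 Note: plate controls were DMSO plus enzyme for no effect and no enzyme for full effect.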 The method in brief:
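Pin-transferred compounds meet a 15 nM GST-GCK/15 nM FLAG-GKRP/2 uM S6P mix (dispense concentrations). ATP is then added to 0.4 mM final with 5 mM glucose, and the reaction runs 60 min at room temperature. ADP is quantified luminescently.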

Test [7] shares this target. Briefly: qHTS assay for inhibitors of recombinant human GCK-GKRP interaction: HTRF assay (AID 743207).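 Note: 0% = DMSO with GCK present and -100% = DMSO wells lacking GCK.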 The method in brief: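 HTRF read-out (ex 320 nm; 615/665 nm emission) after 60 min RT equilibration of 5 nM GST-GCK, 5 nM FLAG-GKRP, 2 uM S6P, compound and anti-FLAG/anti-GST detection antibodies; signal normalized between DMSO wells with and without GCK.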
Test [8] can be described thus: qHTS Assay for Identifying Gametocytocidal Compounds (AID 743244).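 For max response: % is set by controls: 0 for no effect and ±100 for the full control effect; actives lower the fluorescent signal which means gametocytes are killed.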 Note: potency is the fitted concentration of half-maximal effect. As to conditions: P. falciparum 3D7 stage III-V gametocytes, alamarBlue, 72 h; max response: stronger effect = lower value. The gist of the method:
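Late gametocytes (III–V), P. falciparum 3D7; 72 h drug, then 24 h alamarBlue; resazurin reduction read by fluorescence.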

A short description of test [9]: qHTS profiling for inhibitors of Plasmodium falciparum (3D7) proliferation (AID 743322).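 Note: infected erythrocytes exposed to compound for 72 h before lysis; 100% = DMSO vehicle wells and 0% = 0.29 µM artemisinin.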 As to conditions: P. falciparum 3D7 proliferation, at 28.7 µM (top of the series). The gist of the method: (§1)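 Parasite DNA was quantified by SYBR Green I fluorescence (ex 485, em 535 nm) after overnight lysis in saponin/Triton buffer at room temperature. Cultures at 0.3% parasitemia and 2.5% hematocrit were first exposed to compound for 72 h at 37 C; signals were normalised to artemisinin (0.29 uM) and vehicle wells.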

Test [10] in a line: qHTS profiling for inhibitors of Plasmodium falciparum (DD2) proliferation (AID 743323; call rule not given here). Particulars: at 28.7 µM (top of the series), lower = more inhibition. The gist of the method: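 SYBR Green fluorescence (ex 485, em 535 nm) of lysed cultures gives parasite DNA content; wells normalized to artemisinin (0.29 uM) and DMSO controls. Infected red cells: 0.3% parasitemia, 2.5% hematocrit, 72 h, 37 C.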

A short description of test [11]: qHTS profiling for inhibitors of Plasmodium falciparum (HB3) proliferation (AID 743324).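 Note: 100% = DMSO vehicle wells and 0% = artemisinin-treated control wells.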 As to conditions: Plasmodium falciparum HB3 blood-stage proliferation; at 28.7 µM (top of the series). The gist of the method: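 SYBR Green fluorescence (485 ex/535 em) of lysed cultures, incubated overnight at room temperature in the dark, quantifies parasite DNA. Infected erythrocytes at 0.3% parasitemia and 2.5% hematocrit were exposed 72 h; values normalized to DMSO and 0.29 uM artemisinin controls.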

The nature of test [12]: qHTS profiling of the MIPE4 collection as inhibitors of Plasmodium falciparum (3D7) proliferation (AID 743344; call rule not given here;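 note: scaled between DMSO vehicle wells and 0.29 µM artemisinin as full inhibition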). As to conditions: P. falciparum 3D7 in erythrocytes, SYBR Green DNA fluorescence, 72 h; at 28.5 µM (top of the series) unless noted. The method in brief:
as §1

A short description of test [13]: qHTS profiling of the MIPE4 collection as inhibitors of Plasmodium falciparum (DD2) proliferation (AID 743345; call rule not given here). Particulars: P. falciparum Dd2 in erythrocytes, SYBR Green DNA, 72 h; at 28.5 µM (top of the series) unless noted. The method in brief:
as §1

A short description of test [14]: qHTS profiling of the MIPE4 collection as inhibitors of Plasmodium falciparum (DD2) proliferation (Rep 2) (AID 743346; call rule not given here). Particulars: P. falciparum Dd2 in erythrocytes, SYBR Green DNA, 72 h; at 28.5 µM (top of the series) unless noted. The gist of the method: as §1
Test [15] is described as follows: qHTS for small molecule inhibitors of Yes1 kinase: Counter Assay (AID 686950).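 Note: no kinase present so only ADP-Glo detection of a fixed ADP amount is tested; luminescence from ADP-Glo reporting ADP in a fixed ATP and ADP mixture; 0% = DMSO wells with ATP plus ADP and -100% = ATP-only wells without ADP.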 The gist of the method:
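ADP-Glo luminescence read after a 60 min room-temperature incubation of compound with an ATP/ADP mix (0.08 mM/0.02 mM) and no kinase, following a 20 min compound preincubation. Signal scaled between ATP+ADP (max) and 0.1 mM ATP-only (min) wells; Tris pH 7.5, Mg2+, DTT.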

Test [16] in a line: qHTS assay for small molecule agonists of the antioxidant response element (ARE) signaling pathway measured by Nrf2-dependant transcriptional activity (AID 720636; active = well fitted curve in the direction sought with a large enough effect in the repeat runs; an effect the other way counts as inactive or inconclusive;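 note: HepG2 cells with an ARE-driven luciferase reporter; % of control where 0% means no effect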). The gist of the method: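 HepG2 ARE-luc reporter line, 1% dialyzed FBS; 6 hr attachment at 37 C, compound pinned in, 16 hr at 37 C/5% CO2; ONE-Glo, 30 min RT, luminescence read.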
Test [17] in a line: qHTS assay for small molecule antagonists of the retinoid-related orphan receptor gamma (ROR-gamma) signaling pathway - cell viability counter screen (AID 720652; active = well fitted curve in the direction sought with a large enough effect in the repeat runs; an effect the other way counts as inactive or inconclusive;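 note: CHO reporter cells with doxycycline-induced ROR-gamma expression; compound exposure lasted 16 hr before ATP read; % is set by controls: 0 for no effect and ±100 for the full control effect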). The method in brief:
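Steps: seed CHO cells bearing TET-inducible ROR and ROR response element-luciferase; rest 5 hr at 37 C; add compound, then doxycycline; incubate 16 hr; add CellTiter-Glo and read luminescence as ATP-based viability.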

Test [18] in a line: qHTS assay for small molecule agonists of the antioxidant response element (ARE) signaling pathway measured by Nrf2-dependant transcriptional activity - cell viability counter screen (AID 720653; active = well fitted curve in the direction sought with a large enough effect in the repeat runs; an effect the other way counts as inactive or inconclusive; note: % is set by controls: 0 for no effect and ±100 for the full control effect). As to conditions: ARE-bla HepG2 viability, CellTiter-Glo ATP luminescence, 16 h; max response: stronger effect = lower value. The gist of the method: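 Cytotoxicity counter screen: intracellular ATP quantified by CellTiter-Glo luminescence in the same ARE-bla HepG2 plates, after 16 h compound exposure and a 2 h beta-lactamase substrate step.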

Test [19] can be described thus: qHTS assay for cell viability of HEK293 cells (AID 743288). Note: % is set by controls: 0 for no effect and ±100 for the full control effect; nearly all actives have a fitted effect of over 50% in size. As to conditions: ATP luminescence (CellTiter-Glo), 18 h; max response: stronger effect = lower value. The gist of the method:
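ATP luminescence (CellTiter-Glo) reports metabolically competent cell number after parental HEK293 cells, 2,000/well, were treated with DMSO-dissolved compounds for 18 h at 37 C; reagent incubation 30 min, room temperature.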

Test [20] in a line: qHTS assay for cell viability of the p53RE-bla HCT-116 cell line (AID 743292). Note: % is set by controls: 0 for no effect and ±100 for the full control effect; nearly all actives have a fitted effect of over 55% in size. The method in brief: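 Luminescent ATP quantitation (CellTiter-Glo) served as the viability read-out; reagent was added after 16 h compound exposure at 37 C and read after 30 min at room temperature. Cells: p53RE-bla HCT-116, 4,000 per well.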

“And” between values parts separate entries of the source, which are not always exact repeats. Identical values can stand only once. Inconclusive results are not listed. The source made the active and inactive calls. Unless noted, calls come from the whole dose curve; as a rule, active = well fitted curve in the direction sought with a large enough effect; inconclusive = small, poorly fitted or top-dose-only effect, or another doubt; inactive = no such curve, though single readings can be large; an effect the other way counts as inactive or inconclusive.

T1 sequence (P35557 whole entry, looked up): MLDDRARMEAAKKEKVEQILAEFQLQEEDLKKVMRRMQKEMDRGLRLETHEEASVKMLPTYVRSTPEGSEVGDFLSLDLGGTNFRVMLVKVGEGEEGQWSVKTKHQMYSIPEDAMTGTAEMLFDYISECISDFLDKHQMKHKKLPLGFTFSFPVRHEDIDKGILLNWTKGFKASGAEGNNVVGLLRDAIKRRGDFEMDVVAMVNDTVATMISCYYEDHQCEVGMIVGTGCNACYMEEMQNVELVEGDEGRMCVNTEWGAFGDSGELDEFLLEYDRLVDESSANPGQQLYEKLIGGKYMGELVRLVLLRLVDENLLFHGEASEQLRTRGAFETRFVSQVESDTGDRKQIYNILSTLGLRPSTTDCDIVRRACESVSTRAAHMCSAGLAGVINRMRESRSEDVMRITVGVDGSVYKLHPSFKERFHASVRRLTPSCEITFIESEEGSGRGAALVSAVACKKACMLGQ
T1 sequence (Q14397 whole entry, looked up): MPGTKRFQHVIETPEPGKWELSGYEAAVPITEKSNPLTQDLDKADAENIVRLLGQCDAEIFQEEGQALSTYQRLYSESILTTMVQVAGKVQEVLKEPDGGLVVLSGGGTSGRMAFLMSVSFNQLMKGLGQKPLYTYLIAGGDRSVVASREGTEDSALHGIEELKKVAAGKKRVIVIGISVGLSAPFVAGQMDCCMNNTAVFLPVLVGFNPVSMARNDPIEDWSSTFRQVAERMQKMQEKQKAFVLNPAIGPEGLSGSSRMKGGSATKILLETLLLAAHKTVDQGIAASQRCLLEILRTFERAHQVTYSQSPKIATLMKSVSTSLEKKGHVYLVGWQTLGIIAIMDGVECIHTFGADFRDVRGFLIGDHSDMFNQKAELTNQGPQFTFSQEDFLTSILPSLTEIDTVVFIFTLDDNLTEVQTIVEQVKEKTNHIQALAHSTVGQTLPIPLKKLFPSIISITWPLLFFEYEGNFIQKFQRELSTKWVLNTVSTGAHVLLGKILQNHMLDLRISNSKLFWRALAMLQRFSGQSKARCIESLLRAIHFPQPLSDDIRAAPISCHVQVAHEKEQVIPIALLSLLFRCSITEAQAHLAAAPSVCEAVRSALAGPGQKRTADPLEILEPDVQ

On to `C[C@H]1c2cccc(O)c2C(O)=C2C(=O)[C@]3(O)C(O)=C(C(N)=O)C(=O)[C@@H](N(C)C)[C@@H]3[C@@H](O)[C@@H]21`, for which the Potency result in [1], in test [4], in test [5], in [6] and in [7] was “inactive” each time. Moreover, the outcome in [2] and in test [3] was inactive. In [8], the max response is 18.1% (inactive). The compound further registered a remaining parasite growth % (stronger effect = lower value) in test [9] of 16.9%. Besides, the activity, percent of control in [10] was 12.8%. The remaining proliferation (% of control), lower = more inhibition in [11] came out at 15.7%. This compound returned a parasite growth, % of DMSO control in [12] of 6.81%. Further, the parasite growth remaining, % of DMSO control (lower = more inhibition) in test [13] was determined as 28.6%. Moreover, in test [14], the parasite growth, % of control (lower = inhibition) came out at 14.3%.

On to `COc1cc2nc(N(C)CCCNC(=O)C3CCCO3)nc(N)c2cc1OC` (centres undefined), for which the Potency entry in [1], in [4], in test [5], in [6] and in [7] was “inactive” each time. The compound was classed as inactive in [2] and in test [3]. In addition, the max response in [8] was 19.8% (inactive) and 12.7% (inactive). The compound also registered a parasite growth, % of DMSO control in [12] of 64%. The parasite growth remaining, % of DMSO control (lower = more inhibition) in [13] stood at 88.3%. Besides, the parasite growth, % of control (lower = inhibition) in [14] stood at 63%.

In the case of `CC[C@@]1(O)C(=O)OCc2c1cc1n(c2=O)Cc2cc3c(CN(C)C)c(O)ccc3nc2-1`, in test [15], the outcome was inactive. For the same compound, the max response in [8] is 27.1% (inactive) and 13.5% (inactive). Further, the remaining parasite growth % (stronger effect = lower value) in [9] was 11.5%. This compound also yielded an activity, percent of control in test [10] of 12.8%. Further, the parasite growth, % of DMSO control in test [12] is 13.9%. Further, the parasite growth remaining, % of DMSO control (lower = more inhibition) in [13] came out at 16.9%. In addition, the parasite growth, % of control (lower = inhibition) in test [14] is 33.7%.

Take `O=C1c2c(O)ccc(O)c2C(=O)c2c(NCCNCCO)ccc(NCCNCCO)c21`: the compound was classed as inactive in test [15], in test [2] and in test [3]. For the same compound, the Potency in [1] is 23.9 µM (active); in test [8] it was 7.94 µM (active) and 1.41 µM (active). The Potency entry in test [4], in test [5], in [6] and in test [7] was “inactive” throughout. Besides, the parasite growth, % of DMSO control in test [12] is 0.962%. For the same compound, the parasite growth remaining, % of DMSO control (lower = more inhibition) in test [13] turned out to be 1.83%. For the same compound, the parasite growth, % of control (lower = inhibition) in test [14] is 5.92%.

`Nc1ccn([C@H]2CC[C@@H](CO)O2)c(=O)n1`: the Potency entry in test [1], in [4], in test [17], in test [5], in test [6] and in test [7] was “inactive” in each case. For the same compound, the Potency result in test [20] was “inactive”. The call in test [2], in test [3] and in test [16] was inactive. Moreover, the max response in test [18] was -1.33% (inactive) and -0.56% (inactive); in test [8] it was -9.19% (inactive) and 7.53% (inactive); in test [19] it was 3.55% (inactive) and 2.55% (inactive). The same compound showed a parasite growth, % of DMSO control in [12] of 114%. Besides, the parasite growth remaining, % of DMSO control (lower = more inhibition) in test [13] turned out to be 115%. The parasite growth, % of control (lower = inhibition) in test [14] amounted to 74.1%.

Take `COc1ccccc1OCC(O)CN1CCN(CC(=O)Nc2c(C)cccc2C)CC1` (centres undefined): the result in test [2] and in [3] was inactive. For the same compound, the Potency result in test [4], in test [5], in test [6] and in test [7] was “inactive” in each case. Also, the max response in test [8] was 19.4% (inactive) and 42.5% (inactive). The compound also returned a parasite growth, % of DMSO control in test [12] of 126%. Also, the parasite growth remaining, % of DMSO control (lower = more inhibition) in [13] was 97.5%. Besides, the parasite growth, % of control (lower = inhibition) in [14] amounted to 193%.

`COc1cc2c(c(OC)c1OC)-c1ccc(OC)c(=O)cc1[C@@H](NC(C)=O)CC2`: the compound was called inactive in [2], in test [3] and in test [16]. The Potency entry in test [17], in test [5], in test [6], in test [7] and in test [20] was “inactive” each time. Further, the max response was -19.8% (inactive) and 13.5% (inactive) and -10.8% (inactive) in [18]; -10.9% (inactive) and -1.99% (inactive) in test [8]; -13.3% (inactive) and -14.4% (inactive) and -4% (inactive) in test [19].

With `CCC1(C)CC(=O)NC1=O` (centres undefined), the outcome in test [2] and in test [3] was inactive. The Potency entry in test [4], in test [5], in test [6] and in test [7] was “inactive” each time. The max response in test [8] was 19% (inactive) and 33% (inactive). Also, the parasite growth, % of DMSO control in [12] was found to be 99.5%.
